Assay results from the supplement of paper PMC6897291.

What follows are compounds tested on U-2932 (assay: growth inhibition by drug plus 177Lu-lilotomab satetraxetan (1 - RLU/untreated control) (fraction); higher = stronger inhibition). Conditions: 1000 nM; time (day): 5; 177Lu-lilotomab satetraxetan 1 ug/ml.
In short: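 With or without 18 h pretreatment by a radiolabelled anti-CD37 antibody conjugate (~600 MBq/mg; 0.5 µg/ml RIVA, 1 µg/ml U-2932), RIVA and U-2932 cells were washed and plated at 3,000 cells/well. Pre-printed compound doses were 10/100 nM for RIVA and 10/1,000 nM for U-2932. Growth inhibition uses RealTime-Glo RLU relative to the untreated no-drug wells. The calculation is 1 − RLU/mean of 48 such wells per plate, with reads daily from day 3 after 1 h at 37°C.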

Going from `Cn1cc(C2=C(c3cn(C4CCN(Cc5ccccn5)CC4)c4ccccc34)C(=O)NC2=O)c2ccccc21` to `Cc1ccccc1-n1c(Cn2cnc3c(N)ncnc32)nc2cccc(C)c2c1=O`, the “growth inhibition by drug plus 177Lu-lilotomab satetraxetan” value (shortened to “growth inhibition”) rises from 0.0211 to 0.0914.

Going from `O=C(Oc1ccc([N+](=O)[O-])cc1)N1CCC(C(O)(c2ccc3c(c2)OCO3)c2ccc3c(c2)OCO3)CC1` to `CC(=O)Nc1ccc(OC[C@](C)(O)C(=O)Nc2ccc([N+](=O)[O-])c(C(F)(F)F)c2)cc1` [Andarine (GTX-007)], the “growth inhibition” value rises from 0.0163 to 0.0839.

First: O=C(O)c1nn(Cc2ccc(Cl)cc2Cl)c2ccccc12 [Lonidamine]
Second: N[C@@H](Cc1ccc(N(CCCl)CCCl)cc1)C(=O)O [Melphalan]
The “growth inhibition” value of the first is higher: 0.167 for the first, 0.0598 for the second.

Going from `N.N.[Cl][Pt][Cl]` [Cisplatin] to `O=P1(N(CCCl)CCCl)NCCCO1` (centres undefined) [Cyclophosphamide monohydrate], the “growth inhibition” value falls from 0.065 to 0.00582.

Compared with `CCC1(c2ccc(N)cc2)CCC(=O)NC1=O` (centres undefined) [Aminoglutethimide (Cytadren)], `C=C1C[C@@H]2[C@H](CC[C@]3(C)C(=O)CC[C@@H]23)[C@@]2(C)C=CC(=O)C=C12` [Exemestane] is higher in “growth inhibition” value: 0.0642 for the first, 0.0989 for the second.

Compared with `Cc1cc2c(C(C)C)c(O)c(O)c(C=O)c2c(O)c1-c1c(C)cc2c(C(C)C)c(O)c(O)c(C=O)c2c1O` [Gossypol], `CC[C@@H](C(=O)[C@@H](C)[C@@H](O)[C@H](C)[C@@H]1O[C@@H]([C@@H](CC)C(=O)O)CC[C@@H]1C)[C@H]1O[C@]2(C=C[C@@H](O)[C@]3(CC[C@@](C)([C@H]4CC[C@](O)(CC)[C@H](C)O4)O3)O2)[C@H](C)C[C@@H]1C` [Salinomycin (Procoxacin)] is higher in “growth inhibition” value: -0.011 for the first, 0.607 for the second.

First: CC(O)(CS(=O)(=O)c1ccc(F)cc1)C(=O)Nc1ccc(C#N)c(C(F)(F)F)c1 (centres undefined) [Bicalutamide (Casodex)]
Second: CN(C)CCN(C)CCc1ccc(Cl)c(Cl)c1
The “growth inhibition” value of the first is higher: 0.0207 for the first, -0.0272 for the second.

First: CC(C)[C@]12O[C@H]1[C@@H]1O[C@]13[C@]1(O[C@H]1C[C@H]1C4=C(CC[C@@]13C)C(=O)OC4)[C@@H]2O [Triptolide]
Second: CC1=C2C[C@H]3[C@@H](CC=C4C[C@@H](O)CC[C@@]43C)[C@@H]2CC[C@]12O[C@@H]1C[C@H](C)CN[C@H]1[C@H]2C [Cyclopamine]
The “growth inhibition” value of the first is higher: 0.981 for the first, 0.0391 for the second.

In the case of `C[C@]12CCC(=O)C(O)=C1CC[C@@H]1[C@@H]2CC[C@]2(C)C(=O)CC[C@@H]12` [Formestane], the “growth inhibition” value is reported as 0.0247.

Same assay, conditions: 1000 nM; time (day): 6; 177Lu-lilotomab satetraxetan 1 ug/ml

Going from `Cn1cc(C2=C(c3cn(C4CCN(Cc5ccccn5)CC4)c4ccccc34)C(=O)NC2=O)c2ccccc21` to `Cc1ccccc1-n1c(Cn2cnc3c(N)ncnc32)nc2cccc(C)c2c1=O`, the “growth inhibition” value rises from 0.21 to 0.26.

Going from `O=C(Oc1ccc([N+](=O)[O-])cc1)N1CCC(C(O)(c2ccc3c(c2)OCO3)c2ccc3c(c2)OCO3)CC1` to `CC(=O)Nc1ccc(OC[C@](C)(O)C(=O)Nc2ccc([N+](=O)[O-])c(C(F)(F)F)c2)cc1` [Andarine (GTX-007)], the “growth inhibition” value rises from 0.077 to 0.127.

Compared with `O=C(O)c1nn(Cc2ccc(Cl)cc2Cl)c2ccccc12` [Lonidamine], `N[C@@H](Cc1ccc(N(CCCl)CCCl)cc1)C(=O)O` [Melphalan] is lower in “growth inhibition” value: 0.244 for the first, 0.0846 for the second.

First: N.N.[Cl][Pt][Cl] [Cisplatin]
Second: O=P1(N(CCCl)CCCl)NCCCO1 (centres undefined) [Cyclophosphamide monohydrate]
The “growth inhibition” value of the first is higher: 0.206 for the first, 0.0795 for the second.

First: CCC1(c2ccc(N)cc2)CCC(=O)NC1=O (centres undefined) [Aminoglutethimide (Cytadren)]
Second: C=C1C[C@@H]2[C@H](CC[C@]3(C)C(=O)CC[C@@H]23)[C@@]2(C)C=CC(=O)C=C12 [Exemestane]
The “growth inhibition” value of the first is lower: 0.126 for the first, 0.179 for the second.

Going from `Cc1cc2c(C(C)C)c(O)c(O)c(C=O)c2c(O)c1-c1c(C)cc2c(C(C)C)c(O)c(O)c(C=O)c2c1O` [Gossypol] to `CC[C@@H](C(=O)[C@@H](C)[C@@H](O)[C@H](C)[C@@H]1O[C@@H]([C@@H](CC)C(=O)O)CC[C@@H]1C)[C@H]1O[C@]2(C=C[C@@H](O)[C@]3(CC[C@@](C)([C@H]4CC[C@](O)(CC)[C@H](C)O4)O3)O2)[C@H](C)C[C@@H]1C` [Salinomycin (Procoxacin)], the “growth inhibition” value rises from 0.0745 to 0.75.

First: CC(O)(CS(=O)(=O)c1ccc(F)cc1)C(=O)Nc1ccc(C#N)c(C(F)(F)F)c1 (centres undefined) [Bicalutamide (Casodex)]
Second: CN(C)CCN(C)CCc1ccc(Cl)c(Cl)c1
The “growth inhibition” value of the first is higher: -0.0101 for the first, -0.0418 for the second.

First: CC(C)[C@]12O[C@H]1[C@@H]1O[C@]13[C@]1(O[C@H]1C[C@H]1C4=C(CC[C@@]13C)C(=O)OC4)[C@@H]2O [Triptolide]
Second: CC1=C2C[C@H]3[C@@H](CC=C4C[C@@H](O)CC[C@@]43C)[C@@H]2CC[C@]12O[C@@H]1C[C@H](C)CN[C@H]1[C@H]2C [Cyclopamine]
The “growth inhibition” value of the first is higher: 0.986 for the first, 0.0669 for the second.

For `C[C@]12CCC(=O)C(O)=C1CC[C@@H]1[C@@H]2CC[C@]2(C)C(=O)CC[C@@H]12` [Formestane], the “growth inhibition” value was 0.18.
